Measurements as given in PubChem BioAssay AID1159580 (chemical genetic matrix, 2015).
Out of some 5,500 compounds screened, about 2,000 (36%) were called active. About 18% were inconclusive and are not listed. Rule as the data show it: active = normalized growth mostly below about 0.91 (no sharp cut-off); inconclusive = no clear call, values can overlap the other calls; inactive = mostly above about 0.92. The list shows a part of the results.

Experiment: chemical genetic growth profiling, strain panel (AID 1159580);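 also: tested at 20 µM; growth read once vehicle control cultures reached saturation at 30 °C; 1 = growth at the plate median or of vehicle wells; lower values mean less growth of the strain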
Conditions: growth OD

Measured: normalized growth

CC(=O)Oc1ccccc1C(=O)Oc1ccccc1C(=O)O
inactive: S. cerevisiae deletion strains, locus YJR075W, strain HOC1, active compounds read low 1.02 | S. cerevisiae deletion strains, locus YKL009W, strain mrt4, active compounds read low 0.981 | S. cerevisiae deletion strains, locus YKL068W, active compounds read low 0.985 | S. cerevisiae deletion strains, locus YKL085W, strain MDH1 (second series), active compounds read low 0.998 | S. cerevisiae deletion strains, locus YKL085W, strain MDH1, active compounds read low 0.998 | S. cerevisiae deletion strains, locus YKL160W, strain elf1, active compounds read low 0.999 | S. cerevisiae deletion strains, locus YKL190W, strain CNB1, active compounds read low 1 | S. cerevisiae deletion strains, locus YKR001C, strain vps1, active compounds read low 0.979 | S. cerevisiae deletion strains, locus YKR026C, strain gcn3, active compounds read low 1.01 | S. cerevisiae deletion strains, locus YKR091W, strain srl3, active compounds read low 1 | S. cerevisiae deletion strains, locus YLL001W, strain dnm1, active compounds read low 1 | S. cerevisiae deletion strains, locus YLL026W, active compounds read low 1.01 | S. cerevisiae deletion strains, locus YLL041C, strain sdh2, active compounds read low 1 | S. cerevisiae deletion strains, locus YLR027C, strain aat2, active compounds read low 1.01 | S. cerevisiae deletion strains, locus YLR039C, strain RIC1, active compounds read low 0.983 | S. cerevisiae deletion strains, locus YLR058C, strain SHM2, active compounds read low 0.995 | S. cerevisiae deletion strains, locus YLR102C, strain apc9, active compounds read low 0.976 | S. cerevisiae deletion strains, locus YLR113W, strain HOG1, active compounds read low 0.977 | S. cerevisiae deletion strains, locus YLR221C, strain rsa3, active compounds read low 0.998 | S. cerevisiae deletion strains, locus YLR258W, strain gsy2, active compounds read low 0.994 | S. cerevisiae deletion strains, locus YLR262C, strain YPT6 (second series), active compounds read low 1 | S. cerevisiae deletion strains, locus YLR262C, strain YPT6, active compounds read low 0.969 | S. cerevisiae deletion strains, locus YLR268W, strain sec22, active compounds read low 1 | S. cerevisiae deletion strains, locus YLR320W, strain mms22, active compounds read low 0.998 | S. cerevisiae deletion strains, locus YLR330W, strain CHS5, active compounds read low 0.992 | S. cerevisiae deletion strains, locus YLR342W, strain FKS1 (second series), active compounds read low 0.99 | S. cerevisiae deletion strains, locus YLR342W, strain FKS1, active compounds read low 1 | S. cerevisiae deletion strains, locus YLR357W, strain rsc2, active compounds read low 1.01 | S. cerevisiae deletion strains, locus YLR370C, strain arc18, active compounds read low 1 | S. cerevisiae deletion strains, locus YLR371W, strain rom2, active compounds read low 0.975 | S. cerevisiae deletion strains, locus YLR384C, strain iki3, active compounds read low 0.995 | S. cerevisiae deletion strains, locus YLR418C, strain cdc73, active compounds read low 0.997 | S. cerevisiae deletion strains, locus YML016C, strain PPZ1, active compounds read low 0.996 | S. cerevisiae deletion strains, locus YML032C, strain rad52, active compounds read low 0.983 | S. cerevisiae deletion strains, locus YML120C, strain ndi1, active compounds read low 1.01 | S. cerevisiae deletion strains, locus YML124C, strain tub3, active compounds read low 0.992 | S. cerevisiae deletion strains, locus YMR058W, strain fet3, active compounds read low 1.01 | S. cerevisiae deletion strains, locus YMR078C, strain ctf18, active compounds read low 0.984 | S. cerevisiae deletion strains, locus YMR125W, strain sto1, active compounds read low 0.986 | S. cerevisiae deletion strains, locus YMR129W, active compounds read low 0.997 | S. cerevisiae deletion strains, locus YMR205C, strain PFK2, active compounds read low 0.998 | S. cerevisiae deletion strains, locus YMR223W, strain ubp8, active compounds read low 0.969 | S. cerevisiae deletion strains, locus YMR231W, strain pep5, active compounds read low 0.996 | S. cerevisiae deletion strains, locus YMR263W, strain SAP30, active compounds read low 1.01 | S. cerevisiae deletion strains, locus YMR307W, strain GAS1, active compounds read low 0.995 | S. cerevisiae deletion strains, locus YNL067W, strain RPL9B, active compounds read low 1.01 | S. cerevisiae deletion strains, locus YNL071W, strain lat1, active compounds read low 1.01 | S. cerevisiae deletion strains, locus YNL128W, strain TEP1, active compounds read low 1 | S. cerevisiae deletion strains, locus YNL153C, strain GIM3, active compounds read low 1.01 | S. cerevisiae deletion strains, locus YNL183C, strain NPR1, active compounds read low 0.921 | S. cerevisiae deletion strains, locus YNL209W, strain ssb2, active compounds read low 1.01 | S. cerevisiae deletion strains, locus YNL233W, strain BNI4, active compounds read low 0.999 | S. cerevisiae deletion strains, locus YNL248C, strain rpa49, active compounds read low 0.925 | S. cerevisiae deletion strains, locus YNL250W, strain rad50, active compounds read low 0.974 | S. cerevisiae deletion strains, locus YNL271C, strain bni1, active compounds read low 0.971 | S. cerevisiae deletion strains, locus YNL298W, strain CLA4, active compounds read low 0.979 | S. cerevisiae deletion strains, locus YNL307C, strain MCK1, active compounds read low 0.983 | S. cerevisiae deletion strains, locus YNL322C, strain KRE1 (second series), active compounds read low 0.998 | S. cerevisiae deletion strains, locus YNL322C, strain KRE1, active compounds read low 1 | S. cerevisiae deletion strains, locus YNR049C, strain mso1, active compounds read low 1.01 | S. cerevisiae deletion strains, locus YNR052C, strain pop2, active compounds read low 0.975 | S. cerevisiae deletion strains, locus YOL006C, strain TOP1, active compounds read low 1 | S. cerevisiae deletion strains, locus YOL012C, strain htz1 0.794 | S. cerevisiae deletion strains, locus YOL147C, strain pex11, active compounds read low 0.991 | S. cerevisiae deletion strains, locus YOR001W, strain rrp6, active compounds read low 0.972 | S. cerevisiae deletion strains, locus YOR061W, strain CKA2, active compounds read low 0.995 | S. cerevisiae deletion strains, locus YOR069W, strain VPS5, active compounds read low 0.992 | S. cerevisiae deletion strains, locus YOR070C, strain gyp1, active compounds read low 1.02 | S. cerevisiae deletion strains, locus YOR080W, strain dia2, active compounds read low 1 | S. cerevisiae deletion strains, locus YOR083W, strain WHI5, active compounds read low 1.01 | S. cerevisiae deletion strains, locus YOR106W, strain vam3, active compounds read low 1.01 | S. cerevisiae deletion strains, locus YOR136W, strain idh2, active compounds read low 0.978 | S. cerevisiae deletion strains, locus YOR144C, strain elg1, active compounds read low 0.991 | S. cerevisiae deletion strains, locus YOR184W, strain ser1, active compounds read low 0.971 | S. cerevisiae deletion strains, locus YOR231W, strain MKK1, active compounds read low 0.992 | S. cerevisiae deletion strains, locus YOR265W, strain rbl2, active compounds read low 1.03 | S. cerevisiae deletion strains, locus YOR270C, strain vph1, active compounds read low 1.01 | S. cerevisiae deletion strains, locus YOR290C, strain snf2, active compounds read low 0.974 | S. cerevisiae deletion strains, locus YOR316C, strain cot1, active compounds read low 0.978 | S. cerevisiae deletion strains, locus YPL051W, strain arl3, active compounds read low 1.03 | S. cerevisiae deletion strains, locus YPL055C, strain LGE1, active compounds read low 1.02 | S. cerevisiae deletion strains, locus YPL078C, strain atp4, active compounds read low 0.998 | S. cerevisiae deletion strains, locus YPL106C, strain sse1, active compounds read low 0.993 | S. cerevisiae deletion strains, locus YPL240C, strain hsp82, active compounds read low 1.01 | S. cerevisiae deletion strains, locus YPL241C, strain CIN2, active compounds read low 0.965 | S. cerevisiae deletion strains, locus YPL256C, strain CLN2, active compounds read low 0.992 | S. cerevisiae deletion strains, locus YPR119W, strain clb2, active compounds read low 0.991 | S. cerevisiae deletion strains, locus YPR141C, strain kar3, active compounds read low 0.975 | S. cerevisiae deletion strains, locus YPR163C, strain tif3, active compounds read low 0.987 | S. cerevisiae deletion strains, locus YPR167C, strain met16, active compounds read low 0.988 | S. cerevisiae deletion strains, strain wtn01, active compounds read low 0.998 | S. cerevisiae strains, strain wild type, active compounds read low 0.998
